KKLEB tox: cytotoxicity in KKLEB CF airway cells, primary screen, cytotoxicity control for CF NF-kB inhibitor project, cell-based, uHTS, fluorescence assay plates; KKLEB CF airway cells viability, ATPlite luminescence, overnight; stronger effect = lower value; cells stimulated with P. aeruginosa culture filtrate; activity change (cytotoxicity), % at 5 µM; 360,000 tested, 0.36% active; AID 602141, 2011;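 active means corrected activity change at or below -50% at 5 µM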
CF NFkB block: inhibitors of PAF-induced NF-kB signaling, primary screen, cell-based, GFP fluorescence, uHTS; KKLEB NF-kB-GFP reporter, GFP fluorescence overnight; inhibition, % at 5 µM; 360,000 tested, 0.86% active; AID 588850, 2011;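 active means at least 50% inhibition at 5 µM, scaled per plate between neutral and stimulator controls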;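 further: PAF is a Pseudomonas aeruginosa culture filtrate used as stimulus; plate controls were PAF-stimulated DMSO wells for no effect and unstimulated DMSO wells for full effect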
TROY signal inh: inhibitors of TROY-driven NF-kB signaling, primary screen, Q293 LMP1-TROYcd cells, NF-kB luciferase, uHTS. 360,000 tested, 0.98% active. inhibition, % at 10 µM. AID 1347056, 2019. Q293 LMP1-TROYcd NF-kB luciferase reporter, 4 h;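 active means compounds whose plate-normalised and pattern-corrected inhibition of the luciferase reporter signal at the single screening dose is 50% or more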
LGR2 antag: inhibitors of bursicon-induced LGR2 CRE-luciferase signal, primary screen, cell-based, HEK293, CRE-luciferase reporter, bursicon stimulation; bursicon-stimulated, 4 h; 380,000 tested, 0.35% active; Drosophila bursicon receptor LGR2 (rickets); inhibition, % at 9.99 µM;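 active means drop in luminescence signal, shown as inhibition above about 50% in the replicate tests, limit read from the data, passing the limit was not always enough; inconclusive means probably only some replicates passing the limit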;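 further: agonist challenge used bursicon conditioned medium at about half maximal strength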
EWS-Fli inh: EWS/Fli-driven NR0B1 reporter inhibitors, primary screen, A673 cells, NR0B1 luciferase, luminescence, MLPCN library. inhibition, % at 12.6 µM. 350,000 tested, 0.67% active. viability-normalised;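 active means mean inhibition of at least 50% after viability correction, with every replicate also passing that limit; inconclusive means mean reaches 50% but only one of two replicates passes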;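 further: firefly luciferase signal divided by Alamar Blue viability fluorescence both relative to DMSO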
TWEAK Fn14 block: inhibitors of TWEAK-Fn14 signaling, primary screen, luciferase reporter cells, uHTS. TWEAK-stimulated Fn14 reporter cells, luciferase luminescence, 8 h. inhibition, % at 10 µM. 360,000 tested, 2% active. AID 1159606, 2016; in the data active means inhibition above about 50%
Numbers without * were called inactive; ? = inconclusive; . = not tested or not shown. Shown are actives, neighbours in structure and some others; about 2.6% of the full set was active somewhere.

SMILES	KKLEB tox	CF NFkB block	TROY signal inh	LGR2 antag	EWS-Fli inh	TWEAK Fn14 block
C[C@@H]1CN([C@H](C)CO)C(=O)Cc2cc(NC(=O)Cc3ccccc3)ccc2O[C@H]1CN(C)S(C)(=O)=O	.	.	.	-8.1	2.4	.
CCN(C(=O)CCN1C(=O)/C(=C/c2ccccc2)SC1=S)C1CCS(=O)(=O)C1 (stereo unspecified)	4.1	8.1	22.1	58.6*	-6.3	34.6
CC(=O)OCC(=O)[C@@]1(O)CC[C@H]2[C@@H]3CCC4=CC(=O)CC[C@]4(C)[C@H]3C(=O)C[C@@]21C	26.5	-8.7	-2.4	-3.7	-10.1	-2.5
CCn1c(SCC(=O)NCc2ccco2)nc2ccccc2c1=O	9.0	0.5	3.3	-3.5	12.7	1.0
C/C(=N/NC(=O)c1cc(C(C)C)[nH]n1)c1cccs1	-6.5	6.3	-35.0	.	.	52.0*
Cc1ccc(C=Nc2ccc(N(C)C)cc2)o1	8.8	-7.3	5.0	-41.7	-35.8	61.8*
COc1ccc(C2=NN(C(=O)COc3ncnc4ccccc34)C(c3ccco3)C2)cc1 (stereo unspecified)	-20.9	17.4	7.3	1.1	-4.4	-64.9
O=C(Nc1ccc2c(c1)OCO2)N[C@@H]1C=C[C@@H](CC(=O)N2CCN(c3ccccc3)CC2)O[C@H]1CO	.	.	.	-7.1	-4.0	.
CCOC(=O)Cc1ccc(Nc2nc(NCc3cccs3)nc3ccsc23)cc1	-15.5	5.5	55.1*	2.5	0.8	65.2*
CC12C=CC(=O)C=C1CCC1C3CCC(O)(C(=O)CO)C3(C)CC(O)C12F (stereo unspecified)	36.5	69.8*	26.8	4.6	-13.8	0.9
Cc1ccccc1-n1c(-c2csc(C)c2C)n[nH]c1=S	1.0	11.0	20.6	-7.5	.	22.4
CC1C/C(=C/c2cccs2)C(=O)/C(=C/c2cccs2)C1 (stereo unspecified)	-5.7	-3.2	4.4	2.4	0.9	10.6
CCN1C(=O)S/C(=C/c2ccc(Oc3ccc([N+](=O)[O-])cn3)c(OC)c2)C1=O	13.1	-18.8	18.1	.	-9.5	11.1
NC1=C(Cl)C(=O)c2ccc(S(N)(=O)=O)cc2C1=O	-94.9*	88.8*	85.7*	104.7*	65.1*	107.7*
C[C@H]1CN([C@@H](C)CO)C(=O)c2cc(Br)cnc2O[C@@H]1CN(C)C(=O)C1CCOCC1	.	.	.	1.3	-10.7	.
Cc1ccc(-n2c(O)c(/C=C3/C(c4ccccc4)=Nc4ccccc43)c(=O)[nH]c2=O)cc1	-11.9	42.0	-23.1	4.7	.	70.6*
CC(=O)n1cc(N(C(=O)CCl)c2ccc(C)cc2)c2ccccc21	-103.2*	92.8*	-29.5	-4.0	40.1	56.0*
Cc1nc2cc(-c3cccc(F)c3)nn2c(C)c1CCC(=O)NC(C)CCc1ccco1 (stereo unspecified)	-12.8	9.8	9.4	.	.	67.4*
CCN1CCN(c2ccc(S(=O)(=O)N3CCCCC3)cc2NC(=O)c2ccc([N+](=O)[O-])o2)CC1	13.1	17.0	4.3	-0.1	44.5	0.4
COc1cc(-c2cc3nc(NCc4cccc(Cl)c4)ccn3n2)cc(OC)c1OC	-4.1	-89.7	42.1	.	18.5	65.2*
C[C@@H]1CN([C@@H](C)CO)C(=O)c2cc(NS(=O)(=O)c3ccccc3)ccc2O[C@@H](C)CCCCO[C@@H]1CN(C)C(=O)C1CCCCC1	.	.	.	12.4	-5.3	.
O=C(NC1CCCCC1)N[C@H]1CC[C@@H](CCNS(=O)(=O)c2ccccc2)O[C@@H]1CO	.	.	.	-15.2	-4.1	.
COc1ccccc1C(C[N+](=O)[O-])c1c(N)n(C)c(=O)n(C)c1=O (stereo unspecified)	-8.6	47.8	30.7	68.9*	22.6	52.0*
CO[C@H]1CN(C)C(=O)c2cc(NC(=O)c3ccccc3)ccc2OC[C@H](C)N(C(=O)C2CC2)C[C@H]1C	.	.	.	-4.3	4.3	.
Cc1ccc2c(c1)C(=O)N1[C@H]3c4cc(Cl)ccc4OC[C@@H]3[C@H](c3ccccc3)[C@]1(C)C(=O)N2	-10.0	30.6	7.6	-2.7	51.9*	11.1
SMILES	KKLEB tox	CF NFkB block	TROY signal inh	LGR2 antag	EWS-Fli inh	TWEAK Fn14 block
CCCNC(=O)N1CC2(CCN(Cc3nccs3)CC2)c2c([nH]c3cc(OC)ccc23)[C@@H]1CO	.	.	.	6.5	0.8	.
Cc1ccc(S(=O)(=O)CC(=O)Nc2ccccn2)cc1	-4.8	-5.6	-12.2	6.3	-4.8	2.8
Cc1c(/C(O)=C2/C(=O)C(=O)N(Cc3cccnc3)C2c2ccccn2)cnn1-c1ccccc1 (stereo unspecified)	3.0	4.3	91.5*	86.9*	27.4	101.4*
Cc1ccc(-n2c3c(cc(C(=O)NCC(=O)c4ccccc4)c2=O)C(=O)CCC3)cc1	5.1	-10.0	15.1	21.6	.	92.8*
COC(=O)Cc1ccc(NC(=S)N2CCCC(CO)C2)cc1 (stereo unspecified)	-2.5	-3.3	-43.1	28.7	-30.5	-3.5
O=C(C[C@H]1CC[C@@H]2[C@H](COC[C@H](O)CN2C(=O)Cc2ccccc2)O1)NC1CCCC1	.	.	.	7.8	-5.3	.
O=C(NCc1ccc2c(c1)OCO2)c1ccc2c(c1)OCCO2	9.9	-7.1	-44.2	.	.	-26.9
CO[C@H]1CN(C)C(=O)c2cc(NC(=O)c3ccccc3)ccc2OC[C@H](C)N(C)C[C@@H]1C	.	.	.	-3.6	6.6	.
COc1ccc(-c2nn(-c3ccccc3)cc2/C=N/NC(N)=S)cc1OC	-10.0	31.4	11.9	-21.0	.	69.4*
CCOC(=O)c1c(N2C(=O)Nc3cc(Cl)c(Cl)cc3N2O)sc2c1CCCCC2	-1.1	1.8	52.7*	.	.	7.6
O=C(O/N=C1\CCCc2ccccc21)c1cccs1	5.3	4.3	80.3*	-107.5	-3.7	-23.4
O=C(c1ccccc1)c1cc([N+](=O)[O-])ccc1N1CCOCC1	-11.1	7.0	17.4	20.1	.	-12.6
CCCCNc1c(-c2cccc(-c3ccc(OC)cc3)c2)nc2cc(C)ccn12	-13.0	20.1	29.1	91.5*	25.8	31.3
Cc1ccc(Cn2ncc(Cl)c(Cl)c2=O)cc1	14.8	10.8	2.5	-9.6	.	65.4*
CC1=NN(S(=O)(=O)c2ccc(Cl)cc2Cl)C(=O)c2ccccc2O1	-4.0	1.4	0.5	4.3	-6.3	68.1*
C[C@@H]1CN([C@H](C)CO)C(=O)c2cc(NC(=O)Nc3ccc4c(c3)OCO4)ccc2O[C@@H]1CN(C)CC1CCCCC1	.	.	.	7.4	-10.0	.
O=C(Nc1ccc(N2CCOCC2)cc1)c1ccc([N+](=O)[O-])o1	-6.9	5.7	-33.1	-19.3	-8.3	24.5
COc1cccc(-c2ccc([C@H]3[C@@H](CO)N4C(=O)CN(C(=O)C5CCOCC5)C[C@H]34)cc2)c1	.	.	.	14.7	-1.0	.

Source: PubChem
